# FLuc modulator = counter-screen for miR-21 project: firefly luciferase inhibitors or activators | P08659 | purified FLuc, Km substrates, luminescence inhibition | Potency, µM (series often up to 57.5 µM), actives largely listed as inhibitors | 6.9% of 360,000 active | AID 588342; note: nearly all actives have a fitted effect of over 55% in size
# Target sequence (P08659 whole entry, looked up): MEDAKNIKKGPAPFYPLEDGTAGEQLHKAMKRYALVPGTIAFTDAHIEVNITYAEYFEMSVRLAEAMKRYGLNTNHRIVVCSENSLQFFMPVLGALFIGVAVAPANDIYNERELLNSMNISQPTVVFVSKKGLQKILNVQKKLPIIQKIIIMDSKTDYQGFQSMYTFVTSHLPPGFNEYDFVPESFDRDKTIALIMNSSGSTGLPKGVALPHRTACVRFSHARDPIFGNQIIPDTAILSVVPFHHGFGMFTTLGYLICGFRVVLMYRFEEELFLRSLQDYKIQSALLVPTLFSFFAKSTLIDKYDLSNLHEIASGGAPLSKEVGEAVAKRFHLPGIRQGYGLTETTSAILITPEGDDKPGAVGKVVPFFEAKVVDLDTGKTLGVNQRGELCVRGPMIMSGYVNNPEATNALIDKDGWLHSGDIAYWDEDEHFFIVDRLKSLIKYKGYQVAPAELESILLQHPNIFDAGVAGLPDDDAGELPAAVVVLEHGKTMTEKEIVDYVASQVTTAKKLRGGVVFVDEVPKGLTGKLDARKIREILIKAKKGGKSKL
#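 Purified P. pyralis luciferase, 10 nM final, with Km-level 10 uM D-luciferin and 10 uM ATP in 50 mM Tris acetate pH 7.5, 10 mM Mg acetate, 0.01% Tween-20, 0.05% BSA; 6-point qHTS titration about 60 µM downward; luminescence read.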
# SMN2 splice enh = enhancers of SMN2 splice variant expression; HEK293 SMN2-luciferase splicing reporter, luminescence, 30-36 h; Potency, µM (doses to about 46.1 µM), usual class: activators; 2.8% of 210,000 active; note: nearly all actives have a fitted effect of over 55% in size
#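 HEK293 cells carry an SMN2 […]–luciferase reporter in which exon 7 inclusion puts luciferase in frame. Cells were plated 10-12 h before compound addition, then incubated 30-36 h at 37C. ONE-Glo luminescence was read; sodium butyrate at 4.5 mM final served as control.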
# NPC1 promoter act = activates the NPC1 promoter; Potency, µM (top dose mostly 9.22 µM), actives largely listed as activators; AID 485313; Huh7 NPC1 promoter luciferase reporter, 24 h; 2.4% of 320,000 active; note: nearly all actives have a fitted effect of over 60% in size
#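 NPC1 promoter–luciferase Huh7 cells; 24 h compound; luminescence.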
# Rab9 promoter act = activators of Rab9 promoter | 2.8% of 320,000 active | Huh7 Rab9 promoter-luciferase reporter, luminescence, 24 h | AID 485297 | Potency, µM (titrated, usually from 9.22 µM), usual class: activators; note: nearly all actives have a fitted effect of over 60% in size
#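 Stable Rab9-luc Huh7, 1500 cells/well, 2 h settle; cmpd in DMSO, 24 h, 37 °C/5% CO2; luciferase reagent 10 min RT; luminescence.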
# ELG1 genotoxic = genotoxicity induction in ELG1-luciferase HEK293T cells; HEK293T ELG1-luciferase reporter, luminescence, 16 h; Potency, µM (doses to about 46 µM), actives largely listed as activators; 1.3% of 330,000 active; AID 504466; note: nearly all actives have a fitted effect of over 60% in size
#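 HEK293T cells expressing luciferase-tagged ELG1 were treated with compound or DMSO for 16 hr at 37°C. Luciferase activity was then read after 30 min with ONE-Glo at room temperature; rising signal flags genetic stress.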
# KinaseGlo FLuc = counter-screen: inhibitors of Kinase-Glo firefly luciferase | Q27757 | Potency, µM (doses to about 38.3 µM), most hits filed as inhibitors | 0.28% of 200,000 active | Kinase-Glo luciferase, ATP luminescence, 8 min; note: nearly all actives have a fitted effect of over 60% in size
#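 Substrate mix (final 50 mM imidazole pH 7.2, 50 mM KCl, 7 mM MgCl2, 10 uM ATP, 0.01% Tween 20, 0.05% BSA) plus pin-tool compound, then Kinase-Glo detection mix; 8 min ambient, luminescence read.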
# A number is an active result; – = inactive; ? = inconclusive; · = no result given; [ ] = remark or other dose. A selection: hits, their analogues and other compounds. The true share with any hit is near 7.5%. Calls come from the whole dose curve; as a rule, active = well fitted curve in the direction sought with a large enough effect; inconclusive = small, poorly fitted or top-dose-only effect, or another doubt; inactive = no such curve, though single readings can be large; an effect the other way counts as inactive or inconclusive.
SMILES,FLuc modulator,SMN2 splice enh,NPC1 promoter act,Rab9 promoter act,ELG1 genotoxic,KinaseGlo FLuc
CC(C)(C)c1ccc(-c2noc(-c3ccc4c(c3)CCO4)n2)cc1,8.5µM,·,?,–,?,·
O=C(NCCc1nc2ccccc2[nH]1)c1cc([N+](=O)[O-])cc([N+](=O)[O-])c1,–,–,–,–,–,–
CC(C)C1Oc2cc3oc(=O)ccc3cc2C1=O (stereo unspecified),–,·,–,–,–,–
COc1ccc(OC)c(CNC(=O)C2CCN(c3nc4ccccc4nc3C(F)(F)F)CC2)c1,–,·,·,·,·,·
CCOc1ccc(C(=O)O/N=C(\N)c2ccccn2)cc1,0.0849µM,·,0.1µM,0.501µM,?,·
Cc1ccc(NC(=S)NNC(=O)c2nn(C)c(C)c2Cl)cc1,–,?,?,3.2µM,–,–
O=C(Nc1cccc(Cl)c1)NC1CCCCC1,?,–,?,?,–,–
CCNC(=S)N/N=C/c1cccc(OCc2c(F)cccc2Cl)c1,17µM,–,–,–,–,–
Cc1cc(N)c2cc(NC(=O)/C=C/c3ccccc3Cl)ccc2n1,13µM,·,–,–,–,·
O=C(c1ccccc1-c1nc2ccccc2[nH]1)N1CCOCC1,–[2.3 µM],–,–,–,–,–
CC(=O)NC(Cc1ccccc1C)C(=O)NC1CCN(C(=O)c2cccc(C)c2)CC1 (stereo unspecified),–,·,–,–,–,–
CCC(=O)N(CC)C1=C(O)c2ccccc2C(=O)C1=O,?,–,–,–,–,–
O=C(CSc1ccsc1[N+](=O)[O-])NCCc1ccc(Cl)cc1,–,–,–,–,–,–
COc1cccc(/C=N/NC(=O)CCc2ccccc2)c1,11µM,–,–,–,–,–
CC(C)(C)c1ccc(C(=O)Nc2cccc([N+](=O)[O-])c2)cc1,1.7µM,11µM,2.5µM,2.2µM,?,–
O=C(N/N=C/c1sc(N2CCCCC2)nc1-c1cccs1)C1CC1,?,–,–,–,–,–
Cc1ccc(NC(=O)Cn2c(=O)n(CCC(=O)N3CCc4ccccc4C3)c(=O)c3ccccc32)c(C)c1,–,–,·,·,·,·
CC1(C)CC(=O)c2sc(NC(=O)c3ccco3)nc2C1,6µM,?,?,–,21µM,–
CC(C)c1nnc(NC(=O)c2sc3ccccc3c2Cl)s1,4.8µM,?,3.2µM,?,–,–
C/C(=N\OCc1ccc(C#N)cc1)c1ccc(S(=O)(=O)N(C)C)cc1,21µM,·,?,–,–,·
CC(C)(C)c1ccc(OCC(=O)N/N=C/c2ccsc2)cc1,10.7µM,·,–,–,–,·
Cc1cccc(-c2nc(C)c(CCNC(=O)C(=O)Nc3ccc(C)c(C)c3)s2)c1,–,·,·,·,·,·
COCCNC(=O)c1c[nH]c2ccc(S(=O)(=O)N(C)c3ccc(C)c(C)c3)cc2c1=O,–,·,–,–,–,·
C/C(=N\Nc1cc(Cl)nc(C)n1)c1ccccc1,9.5µM,–,?,?,–,–
CCC(=O)N1CCc2cc(CNS(=O)(=O)c3ccc(CC(C)C)cc3)ccc21,–,·,·,·,·,·
SMILES,FLuc modulator,SMN2 splice enh,NPC1 promoter act,Rab9 promoter act,ELG1 genotoxic,KinaseGlo FLuc
Cc1nc2c(C(=O)Nc3ccc(N4CCCC(O)C4)cc3)snc2c(=O)[nH]1 (stereo unspecified),3.01µM,·,–,–,–,·
Cc1csc2ncc(C(=O)Nc3ccc4c(c3)OCCO4)c(=O)n12,?,4.47µM,?,2.24µM,2.31µM,–
CCOc1ccccc1CNC(=O)C(CC)n1nc(C)c2c(C)n(-c3ccccc3)nc2c1=O (stereo unspecified),–,·,·,·,·,·
COc1cc(C2SCCS2)cc(Br)c1Oc1ncccc1[N+](=O)[O-],–,·,–,–,–,·
COc1ccc(N2CCN(C(=O)c3cccn3-c3nnc(N4CCCC4)s3)CC2)cc1,–,·,·,·,·,·
COc1ccc(N=Nc2ccc3ccccc3c2)c(O)c1,0.379µM,·,3.16µM,3.98µM,0.92µM,·
O=C(NCCN1CCOCC1)Nc1ccc(Cl)cc1,–,7.1µM,–,–,–,–
COCCCN(C(C)=O)c1nc(-c2ccccc2)cs1,?,·,–,?,13µM,–
O=c1/c(=C/c2ccc([N+](=O)[O-])cc2)sc2n1CCCN=2,?,–,2.82µM,3.55µM,?,–
O=C(Nc1ccc(N2CCN(C(=O)c3ccccc3)CC2)cc1)c1ccc(Br)o1,–,–,–,–,–,–
COCCN(C(=O)COC(=O)/C=C/c1nc2ccccc2s1)c1c(N)n(Cc2ccccc2)c(=O)[nH]c1=O,21µM,·,–,–,–,·
CCOc1ccc(Nc2n[nH]c(=S)s2)cc1,?,·,2.5µM,1.8µM,?,·
O=S(=O)(O)C(c1ccccc1)[C@@H](O)c1ccccc1 (stereo partly specified),·,–[9.22 µM],·,·,·,–[7.66 µM]
COc1ccccc1NC(=O)N1CCCC1C(=O)NCc1ccccc1Cl (stereo unspecified),–,·,–,–,–,·
CCCCSc1nnc2c(n1)[nH]c1ccccc12,?,3.5µM,?,1.3µM,?,–
CC(=O)Nc1ccc(-c2csc(NC(=O)C3CC(=O)N(c4ccc5c(c4)OCCO5)C3)n2)cc1 (stereo unspecified),–,·,–,–,–,·
COc1ccc(NC(=O)CCc2c(C)nn(-c3ccc(N4CCCC4)nn3)c2C)cc1Cl,21.3µM,·,·,·,·,·
O=C(/C=C/c1ccccc1)c1ccc2c(c1)OCO2,2.1µM,·,?,?,?,·
CCc1ccc2nc(N(CCN(C)C)C(=O)c3ccc4ncsc4c3)sc2c1,13µM,·,2.8µM,1.8µM,3.7µM,·
O=C(CSc1n[nH]c(-c2ccncc2)n1)Nc1ccc(Cl)c(C(=O)O)c1,?,·,–,–,–,·
CN(C)S(=O)(=O)N1CCN(c2ccc([N+](=O)[O-])c(N3CCCCC3)c2)CC1,–,·,–,–,–,–
Cc1ccc(/C=C2/NC(=O)N(Cc3ccccc3F)C2=O)s1,–,·,–,–,–,·
O=C(Nc1ccc(N2CCOCC2)cc1)c1ccncc1,?,–,–,–,–,–
Cc1ccc(CNc2ccc3cc(S(=O)(=O)N4CCCCC4)ccc3n2)cc1,–,·,·,·,·,·
Cc1ccc(C)c(Nc2ncnc3onc(C)c23)c1,–,·,·,·,·,·
SMILES,FLuc modulator,SMN2 splice enh,NPC1 promoter act,Rab9 promoter act,ELG1 genotoxic,KinaseGlo FLuc
Cc1ccc2oc(-c3cccc(NC(=O)Cn4cnc5c(=O)n(C)c(=O)n(C)c54)c3)nc2c1,3.8µM,–,–,–,–,–
Cc1ccc(NC(=O)Nc2ccc3c(c2)CCC3)c(C)c1,–,·,–,–,–,·
O=C(NNC(=O)c1ccccc1OCc1ccc(F)cc1)c1ccccc1O,27µM,·,–,–,–,·
Oc1ccccc1/C=N/N1CCN(c2ccccn2)CC1,13µM,·,?,2.8µM,?,·
S=C(NCCc1ccccc1)Nc1ccc(Br)cc1,19µM,20µM,–,?,–,–
Nc1cc(N)cc(-c2nc3ccccc3[nH]2)c1,23.9µM,?,–,–,?,–
CN(C)c1ccc(-c2nnc(-c3cccs3)o2)cc1,0.757µM,2.24µM,0.501µM,0.316µM,?,–
O=[N+]([O-])c1cccnc1Oc1ccc(C2SCCS2)cc1,21µM,·,?,?,?,·
COc1cccc2cc(-c3nc4ccccc4[nH]3)c(=O)oc12,1.69µM,·,1.41µM,2.24µM,?,·
COc1ccccc1NC(=O)c1sc2nc3c(cc2c1N)CCCCCC3,–,–,·,·,·,·
CCCCC(CC)CNC(=O)CCCCCn1c(=O)[nH]c2ccsc2c1=O (stereo unspecified),–,–,·,·,·,·
